For 16 compounds, outcome results are on record in PubChem BioAssay (NCATS).

Records with an inconclusive call do not appear. The source made the active and inactive calls. Unless noted, the call rests on the fitted dose curve; in most records, active means well fitted activation curve with a large enough effect in the main read-out, with a control signal flat (not every such curve was filed as active); inconclusive means small, poorly fitted or top-dose-only effect, or effect the other way, or a change in a side signal; inactive means flat fitted curve, though single readings scatter.

For assay [1], the target named is 3',5'-cyclic-AMP phosphodiesterase 4B (Homo sapiens) (UniProt Q07343). Kind of assay: qHTS Assay for Inhibitors of PDE-IV (AID 607). The gist of the method:
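Cell-based read-out of cAMP via a modified cyclic nucleotide-gated channel and membrane potential dye (535/590 nm) in HEK293 cells expressing PDE4 endogenously. Compounds tested up to 22.9 uM final; 100 uM RO 20-1724 reference.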
In general terms: qHTS replaces the single test concentration by a dilution series.

The nature of assay [2]: Cellular Toxicity (caspase-3) HepG2 (AID 654; active means well fitted curve in the direction sought with a large enough effect; an effect the other way counts as inactive or inconclusive;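 further: cells exposed to compound for 16 hours before reading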). The gist of the method: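 Caspase 3/7 activation is measured as a luminescence increase (aminoluciferin substrate) after 16 h compound exposure of human hepatocarcinoma HepG2 cells. AC50 values are Hill fits, scaled between DMSO baseline and 100 uM tamoxifen stimulation.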
Assay [3] in a line: Cellular Toxicity (caspase-3) Jurkat (AID 655; active means well fitted curve in the direction sought with a large enough effect; an effect the other way counts as inactive or inconclusive;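 further: cells exposed to compound for 16 h at 37 °C before reading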). The gist of the method:
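Jurkat cells (5000/well) in complete medium were treated with compounds for 16 hr at 37 °C, then Caspase-Glo 3/7 luminescence was read after 20 min at room temperature. Data normalized to DMSO (basal) and 100 uM tamoxifen (100%); AC50 from Hill fit.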

The nature of assay [4]: Cellular Toxicity (caspase-3) HUV-EC-C (AID 656; active means well fitted curve in the direction sought with a large enough effect; an effect the other way counts as inactive or inconclusive). An outline of the steps:
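HUV-EC-C endothelial cells, 1000/well, were pre-incubated 5 hr at 37°C, then exposed to compounds for 16 hr at 37°C. Caspase-Glo 3/7 luminescence was read after 20 min at room temperature. AC50 came from Hill fits, normalized to DMSO and 100 uM tamoxifen.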

Assay [5] is described as follows: Cellular Toxicity (caspase-3) SHSY5Y (AID 657; active means well fitted curve in the direction sought with a large enough effect; an effect the other way counts as inactive or inconclusive). The gist of the method:
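SH-SY5Y human neuroblastoma cells (1500/well) were treated with compounds for 16 h at 37 °C, then Caspase-Glo 3/7 luminescence was read after 1 h at room temperature. Data normalized to DMSO and 10 uM staurosporine; AC50 from Hill fits.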

Assay [6] in a line: Cellular Toxicity (caspase-3) BJ (AID 658; active means well fitted curve in the direction sought with a large enough effect; an effect the other way counts as inactive or inconclusive). An outline of the steps: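 Caspase-Glo 3/7 luminescence, read 1 hr after reagent at room temperature, in normal BJ fibroblasts exposed 16 hours at 37 °C. AC50 values from Hill-equation concentration-response, scaled between DMSO basal and 10 uM staurosporine as 100%.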
The nature of assay [7]: Cellular Toxicity (caspase-3) MRC-5 (AID 659; active means well fitted curve in the direction sought with a large enough effect; an effect the other way counts as inactive or inconclusive). The gist of the method: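 Luminescent Caspase-Glo 3/7 read-out (1 h, room temperature) after a 16 h, 37 °C compound exposure of MRC-5 lung fibroblasts at 1500 cells/well. Concentration-response AC50 from Hill equation; 0% DMSO, 100% 10 uM staurosporine.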
The nature of assay [8]: Cellular Toxicity (caspase-3) Mesangial (AID 660; active means well fitted curve in the direction sought with a large enough effect; an effect the other way counts as inactive or inconclusive;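 further: combined caspase 3 and 7 activity read by Caspase-Glo luminescence; cells exposed to compound for 16 h before the caspase read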). The gist of the method: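 Caspase 3/7 activation measured by Caspase-Glo 3/7 luminescence (20 min, room temperature) following 16 h exposure of mesangial cells (1000/well); AC50 from Hill-equation fit, normalized to DMSO and 100 uM tamoxifen.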
Assay [9] is described as follows: Cellular Toxicity (caspase-3) SK-N-SH (AID 661; active means well fitted curve in the direction sought with a large enough effect; an effect the other way counts as inactive or inconclusive). An outline of the steps: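 Caspase 3/7 activation was read by luminogenic substrate cleavage after 16 hour treatment of SK-N-SH cells. Signal was scaled between DMSO and 10 uM staurosporine, and concentration-response data were fitted with the Hill equation for AC50.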
Assay [10] can be described thus: Cellular Toxicity (caspase-3) H-4-II-E (AID 663; active means well fitted curve in the direction sought with a large enough effect; an effect the other way counts as inactive or inconclusive;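 further: cells exposed to compound for 16 hr before readout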). The gist of the method:
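Caspase 3/7 activation measured by luminescent aminoluciferin substrate cleavage after 16 hr compound treatment of H-4-II-E cells in complete medium. Increase normalized between DMSO (basal) and 100 uM tamoxifen (100%); Hill-equation AC50 from concentration-response.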

Sequence of 3',5'-cyclic-AMP phosphodiesterase 4B (Homo sapiens) (Q07343 whole entry, looked up): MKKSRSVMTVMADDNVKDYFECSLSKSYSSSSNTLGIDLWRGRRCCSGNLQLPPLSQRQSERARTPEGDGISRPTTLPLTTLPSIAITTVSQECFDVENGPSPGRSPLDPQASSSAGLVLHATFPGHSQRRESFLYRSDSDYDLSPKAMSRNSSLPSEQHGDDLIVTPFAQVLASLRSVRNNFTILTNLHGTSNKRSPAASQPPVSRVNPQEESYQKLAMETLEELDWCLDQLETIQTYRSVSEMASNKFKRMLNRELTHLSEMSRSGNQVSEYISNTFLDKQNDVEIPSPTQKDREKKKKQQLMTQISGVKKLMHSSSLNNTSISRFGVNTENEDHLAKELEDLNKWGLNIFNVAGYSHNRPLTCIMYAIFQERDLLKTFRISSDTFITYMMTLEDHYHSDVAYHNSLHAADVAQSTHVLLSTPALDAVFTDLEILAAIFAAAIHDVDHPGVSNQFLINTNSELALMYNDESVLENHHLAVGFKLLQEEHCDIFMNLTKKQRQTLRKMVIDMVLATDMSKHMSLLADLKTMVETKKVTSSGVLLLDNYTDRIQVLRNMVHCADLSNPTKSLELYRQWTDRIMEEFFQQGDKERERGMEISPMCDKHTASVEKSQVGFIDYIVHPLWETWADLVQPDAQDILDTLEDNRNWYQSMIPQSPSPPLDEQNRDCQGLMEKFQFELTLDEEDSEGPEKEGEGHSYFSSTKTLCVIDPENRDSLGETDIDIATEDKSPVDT

With `CN(C)c1ccccc1CN1CCCN(Cc2ccccc2N(C)C)C1c1ccncc1`, the call in assay [1] was inactive.
Consider `C[C@@H]1C[C@H]2[C@@H]3CCC4=CC(=O)C=C[C@]4(C)[C@@]3(F)[C@@H](O)C[C@]2(C)[C@@]1(O)C(=O)CO`, for which the outcome in assay [2], in [3], in assay [4], in assay [5], in [6] and in assay [7] was inactive. Further, the compound was classed as inactive in assay [8], in assay [9] and in assay [10].
Take `O=S(=O)(O)c1ccc2cc(N=Nc3cc(S(=O)(=O)O)c4cccnc4c3O)ccc2c1`: in assay [1], the compound was called inactive.
Still for that read-out and setting: as for `O=c1cc(-c2ccc(O)c(O)c2)oc2cc(O)cc(O)c12`, the entry is “inactive”; as for `COc1ccc(CCN(C)CCCOc2ccc(S(=O)(=O)c3[nH]c4ccccc4c3C(C)C)cc2)cc1OC`, “inactive”.
Regarding `C=C1c2cccc(O)c2C(O)=C2C(=O)[C@@]3(O)C(O)=C(C(N)=O)C(=O)[C@@H](N(C)C)[C@@H]3[C@@H](O)[C@H]12`, the result in assay [1] was inactive.
On the same count and under the same terms, to `NS(=O)(=O)c1cc(Cl)c(Cl)c(S(N)(=O)=O)c1` belongs “inactive”; to `NCC1CCC(C(=O)O)CC1` (centres undefined), “inactive”.
Consider `Cc1cc2nc3c(=O)[nH]c(=O)nc-3n(CC(O)C(O)C(O)CO)c2cc1C` (centres undefined), for which the outcome in assay [1] was inactive.
As for `Cc1ccc(NC(=O)c2cccc(N(C)C)c2)cc1NC(=O)c1ccc(O)cc1`, the outcome in [1] was inactive.
Same read-out and setting: as for `NC(=O)c1nnn(Cc2cc(Cl)c(C(=O)c3ccc(Cl)cc3)c(Cl)c2)c1N`, the entry is “inactive”; as for `CN[C@H]1[C@@H](O[C@@H]2[C@H](O[C@@H]3[C@@H](O)[C@@H](O)[C@@H](N=C(N)N)[C@@H](O)[C@@H]3N=C(N)N)O[C@H](C)[C@@]2(O)C=O)O[C@@H](CO)[C@@H](O)[C@H]1O`, “inactive”.
The same measure, in the same setting: to `CCC(=C(CC)c1ccc(O)cc1)c1ccc(O)cc1` belongs “inactive”.
Regarding `CC1C(=O)OC2C(O)C34C5CC(C(C)(C)C)C36C(OC(=O)C6O)OC4(C(=O)O5)C12O` (centres undefined), the compound was called inactive in [1].
Still for that read-out and setting: as for `COc1nccc(-c2c(-c3ccc(F)cc3)ncn2C2CCC(O)CC2)n1` (centres undefined), the entry is “inactive”; as for `CCCCC(C=O)NC(=O)C(CC(C)C)NC(=O)OCc1ccccc1` (centres undefined), “inactive”.
